Results filed as inconclusive are left out. Entries that show only a call come without a potency. Calls of active or inactive are those of the source. Calls follow the shape of the dose curve; as a rule, active = well fitted cell-killing curve with a large enough effect in the repeat runs; inconclusive = weak or mixed curves, or effect the other way; inactive = flat fitted curve, though single readings scatter.
How the values were obtained:
[1] = cAMP Responsive Elements (CRE) small molecule antagonists, cell-based qHTS assay: qHTS cell viability counter screen (AID 2060913); also: nearly all actives have a fitted effect of over 40% in size
Outline: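 Steps: cells plated and held 18 hrs at 37 C/5% CO2; compounds and NKH477 (0.25 uM final) added; 3 hrs incubation; reporter substrate read; CellTiter-Glo added to measure cytotoxicity by luminescence.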

[2] = cAMP Responsive Elements (CRE) small molecule agonists, cell-based qHTS assay: qHTS cell viability counter screen (AID 2060914);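 also: viability read after 3 h of compound exposure; nearly all actives have a fitted effect of over 50% in size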
Outline: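 Cells are seeded and incubated 18 h, treated with compounds in DMSO for 3 h, read for the bla reporter, then given CellTiter-Glo; luminescence is measured after 30 min at room temperature.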

Compound | Potency [1] | Potency [2]
O=CNc1ccccc1 | inactive | inactive
CC(C)(N)C#N | inactive | inactive
O=C(O)CCS | inactive | inactive
C#C[C@]1(O)CC[C@H]2[C@@H]3CCc4cc(O)ccc4[C@H]3CC[C@@]21C | inactive | inactive
O=C(C(Cl)Cl)N1CCOC12CCCCC2 | inactive | inactive
O=C(O)CCNC(=O)c1ccc(N=Nc2ccc(O)c(C(=O)O)c2)cc1 | inactive | inactive
CCCCCC(N)=O | inactive | inactive
